# Reference: ChEMBL document CHEMBL3988442, “University of Dundee, Small-Polar-MMV Screening Library” (2021)
# Hit rate of the full screen: of about 66,000 compounds, about 960 (1.5%) showed an effect of 50% or more. The sample as a whole holds a higher share of strong results than the screen did.
# System: Trypanosoma brucei
# Experiment: Trypanosoma brucei 72 hour study
# Format: functional, organism-based
# Set-up: scale not given: in the data most compounds retested in dose-response had high values
smiles,measurement,setting,value
O=C(NCc1cccs1)[C@H]1CC[C@@H]2[C@@H](CCN2C2CCC2)O1.O=C(O)C(F)(F)F,Percent Effect,"30 µM, 30.03 µM",-12.3%
CN1CC2(CCN(Cc3cccnc3)CC2)c2cccc(F)c21.Cl,Percent Effect,"30.3 µM, […]",100.8%
Cn1cc(CN2CCOC3(CCCN(c4cccc(F)c4)C3)C2)cn1.O=C(O)C(F)(F)F.O=C(O)C(F)(F)F (stereo not given),Percent Effect,"30.3 µM, […]",-12.05%
CC(CNCc1ccc(Cl)cc1)Oc1ccccn1.Cl (stereo not given),Percent Effect,"30 µM, 30.03 µM",-4.288%
CCC(=O)N1CCN(C(=O)CCn2cc(Cl)cn2)[C@H]2CS(=O)(=O)C[C@H]21,Percent Effect,"30 µM, 30.03 µM",35.1%
N#Cc1c2n(c3c(=O)[nH]cnc13)CCCC2,Percent Effect,"30 µM, 30.03 µM",-59.85%
CN(CCn1cnnc1)S(=O)(=O)c1ccc(C(F)(F)F)nc1,Percent Effect,"30 µM, 30.03 µM",-27.18%
Cc1cccc(S(=O)(=O)N2CC[C@H]3CO[C@H](CN(C)C)[C@H]3C2)c1.O=C(O)C(F)(F)F,Percent Effect,"30 µM, 30.03 µM",25.11%
CC(C)c1nccn1CCCNC(=O)c1ccc(-c2cn[nH]c2)nc1,Percent Effect,"30 µM, 30.03 µM",3.874%
CCN(Cc1c(F)cccc1Cl)c1cc(C2CCNCC2)nc(C)n1,Percent Effect,"30 µM, 30.03 µM",88.22%
CCn1cc(-c2cc(-c3cc(CN(C)C)cs3)nc(N)c2C#N)c(C)n1,Percent Effect,"30 µM, 30.03 µM",-4.566%
O=C(NCC1OCCc2cn(CC3CCOCC3)nc21)c1ccsc1.O=C(O)C(F)(F)F (stereo not given),Percent Effect,"30 µM, 30.03 µM",-82.86%
C[C@@H](N)C(=O)N1CC2(CCNCC2)c2cc(Cl)ccc21.Cl.Cl,Percent Effect,"30.3 µM, […]",51.33%
COCC(=O)N1CCC2(CC1)CN(c1ncccn1)CCO2,Percent Effect,"30.3 µM, […]",-22.4%
CC1(C)CNC(=O)c2nc(-c3n[nH]c(=O)[nH]3)[nH]c2C1,Percent Effect,"30 µM, 30.03 µM",-63.36%
COC(=O)[C@H](CCSC)NC(=O)Cn1ccc2c(Cl)cccc21,Percent Effect,"30 µM, 30.03 µM",-28.3%
C/N=C1/c2cc3cc(OC)ccc3n2CCN1Cc1ccccc1.Cl,Percent Effect,"30 µM, 30.03 µM",62.06%
CCn1ccnc1C1CCN(Cc2c(F)cccc2F)CC1,Percent Effect,"30 µM, 30.03 µM",86.79%
Cc1ccc(NC(=O)c2cc(S(=O)(=O)N3CCCCC3)c[nH]2)cc1F,Percent Effect,"30 µM, 30.03 µM",-33.42%
COc1ccc(C[C@H]2CN(C(=O)CN(C)C)CC[C@H]2OC)cc1.O=C(O)C(F)(F)F,Percent Effect,"30.3 µM, […]",4.427%
CCN(Cc1ccncc1)c1cc(C2CCNCC2)nc(C)n1,Percent Effect,"30 µM, 30.03 µM",-25.3%
CCC(C)Oc1ccc(CNCCc2c[nH]cn2)cc1Cl (stereo not given),Percent Effect,"30 µM, 30.03 µM",-7.702%
CCCC(=O)N(CCCN1CCOCC1)c1nc2c(F)cccc2s1.Cl,Percent Effect,"30.3 µM, […]",24.42%
C1CCC(CNC2CCCN(Cc3noc(C4CC4)n3)C2)CC1 (stereo not given),Percent Effect,"30.3 µM, […]",78.83%
Cc1nc(N(C)C)nc(C)c1NC(=O)c1ccccc1F,Percent Effect,"30 µM, 30.03 µM",-23.68%
O=C(CC1CC1)N1CCC2(CC1)CN(c1ncccn1)CCO2,Percent Effect,"30 µM, 30.03 µM",61.77%
Cn1ncc(-c2cc(-c3cccc(O)c3)nc(N)c2C#N)c1C1CC1,Percent Effect,"30.3 µM, […]",47.44%
CC(=O)NC1CCN(c2cc(C3CCNCC3)ccn2)CC1.Cl.Cl,Percent Effect,"30.3 µM, […]",-5.403%
CCO[C@@H]1CO[C@@]2(CCN(Cc3ccc4c(c3)OCO4)C2)C1.O=C(O)C(F)(F)F,Percent Effect,"30.3 µM, […]",14.48%
CCC(=O)Nc1ccc2c(ccn2CCOC)c1,Percent Effect,"30 µM, 30.03 µM",30.95%
CCCc1cc(=O)[nH]c(-n2nc(C3CC3)cc2N)n1,Percent Effect,"30 µM, 30.03 µM",78.26%
CC(C)(C)c1ccc(CN2C[C@H]3C[C@H](O)C[C@H]3C2)c(OCC(N)=O)c1,Percent Effect,"30.3 µM, […]",-6.506%
COc1ccccc1CCN1CCCC(CN(C)Cc2c[nH]c(C)n2)C1 (stereo not given),Percent Effect,"30 µM, 30.03 µM",9.173%
CC(C)c1nccc(CN(C)Cc2cnn(-c3ccccc3)c2)n1,Percent Effect,"30 µM, 30.03 µM",6.527%
Fc1cccc(N2CCCC3(CN(Cc4ccccn4)CCO3)C2)c1.O=C(O)C(F)(F)F.O=C(O)C(F)(F)F.O=C(O)C(F)(F)F (stereo not given),Percent Effect,"30.3 µM, […]",1.036%
Cc1ccc(C(=O)N2C[C@@H](OCc3cccnc3)[C@H]3OCCC[C@@H]32)o1.O=C(O)C(F)(F)F,Percent Effect,"30 µM, 30.03 µM",5.646%
COCCC(=O)N[C@H]1CC[C@H](Nc2nccc(-c3ccncc3)n2)C1,Percent Effect,"30 µM, 30.03 µM",-1.414%
CN1CCN(C(=O)C2CCN(c3cccnn3)C2)CC1 (stereo not given),Percent Effect,"30.3 µM, […]",1.766%
CN(C)c1nc(N)nc(CN2CCCC2c2cccs2)n1 (stereo not given),Percent Effect,"30 µM, 30.03 µM",-6.91%
Cc1nc(C)n(CC2CN(CC(=O)Nc3ccncc3)CCO2)n1 (stereo not given),Percent Effect,"30 µM, 30.03 µM",-4.979%
COc1cc(CCC(=O)N2CCC(c3cc4ncccc4[nH]3)CC2)on1,Percent Effect,"30.3 µM, […]",13.01%
Cc1cc(C)c(-n2cccn2)c(CN2CCOCC(CN(C)C)C2)c1 (stereo not given),Percent Effect,"30.3 µM, […]",-14.72%
Cc1cn2cc(-c3nc4c([nH]3)CCCNC4=O)nc2s1,Percent Effect,"30 µM, 30.03 µM",81.5%
COCc1nc(N(C)C)ncc1C(=O)NC(C)c1ccccc1 (stereo not given),Percent Effect,"30.3 µM, […]",-21.32%
Cl.Fc1cccc(F)c1Cn1c(C2CCCNC2)cc2cccnc21 (stereo not given),Percent Effect,"30.3 µM, […]",11.23%
CC(C)Cc1ncc2c(n1)CN(c1nccc(NC(C)C)n1)C2,Percent Effect,"30 µM, 30.03 µM",89.54%
CCC(CC)C(=O)N1CCc2nc(N3CCCC3)nc(C)c2CC1,Percent Effect,"30 µM, 30.03 µM",-41.54%
c1ccc(N2CCC(c3ccncc3)CC2)cc1,Percent Effect,"30.3 µM, […]",0.5256%
CCCc1cc(C(=O)N2C[C@H](O)[C@@H](N3CCCC3)C2)ccn1,Percent Effect,"30.3 µM, […]",-5.682%
Cc1ccc(N2CCc3c(CN(C)Cc4ccco4)cncc3C2)nn1.Cl.Cl,Percent Effect,"30.3 µM, […]",-4.486%
CCN1CCC(NC(=O)CN2CCc3c(ncn3C3CC3)C2)CC1,Percent Effect,10 µM,-42.18%
Cc1cnc(C(=O)N2CCC3(CCN(Cc4ccccn4)C3=O)C2)cn1.O=C(O)C(F)(F)F (stereo not given),Percent Effect,"30 µM, 30.03 µM",-17.07%
Cc1ccccc1-n1cc(-c2ccnc(N3CCCC(O)C3)n2)cn1 (stereo not given),Percent Effect,"30.3 µM, […]",12.09%
Cc1ccccc1-n1cc(-c2ccnc(N3CCCC(CN)C3)n2)cn1 (stereo not given),Percent Effect,"30.3 µM, […]",46.15%
COC[C@H]1CCCN1c1nccc(-c2cnn(-c3ccccc3C)c2)n1,Percent Effect,"30.3 µM, […]",99.85%
Cl.c1cc(CNCc2ccc(-n3cncn3)nc2)cc(OC2CCCC2)c1,Percent Effect,"30.3 µM, […]",-105%
O=C(c1cnccn1)N1CCN(c2ccnc3ccsc23)CC1,Percent Effect,"30.3 µM, […]",-26.37%
Cc1ccc(C(=O)N2CCN(c3ccnc4ccsc34)CC2)o1,Percent Effect,"30.3 µM, […]",99.86%
O=C(N1CCOCC1)N1CCN(c2ccnc3ccsc23)CC1,Percent Effect,"30.3 µM, […]",-32.02%
CN(C)Cc1nn(C)c2c1CN(C(=O)c1cccc(C#N)c1)C2,Percent Effect,"30.3 µM, […]",-11.38%
Cc1cc(C)cc(CNc2ccc(C(=O)NC(C)CO)cc2)c1 (stereo not given),Percent Effect,"30.3 µM, […]",34.18%
CC(CO)NC(=O)c1ccc(NCc2ccc(F)c(F)c2)cc1 (stereo not given),Percent Effect,"30.3 µM, […]",74.6%
CC(CO)NC(=O)c1ccc(NCc2ccccc2)cc1 (stereo not given),Percent Effect,"30.3 µM, […]",11.13%
CCn1cc(N2Cc3nc(N4CCC(O)CC4)ncc3C2=O)cn1,Percent Effect,"30.3 µM, […]",-24.87%
O=C(Nc1cnn(CC(=O)N2CCCCO2)c1)c1ccsc1,Percent Effect,"30 µM, 30.03 µM",102%
O=C(Nc1cnn(CC(=O)N2CCCO2)c1)c1ccccc1,Percent Effect,"30 µM, 30.03 µM",-24.18%
O=C(Nc1cnn(CC(=O)N2CCCCO2)c1)c1ccccn1,Percent Effect,"30 µM, 30.03 µM",-63.86%
Cc1ccc(C(=O)N(C)Cc2cc(Br)cs2)cn1,Percent Effect,"30 µM, 30.03 µM",-13.9%
c1ncn(CC2CCCN(Cc3csc(-c4ccsc4)n3)C2)n1 (stereo not given),Percent Effect,"30.3 µM, […]",-1.362%
Clc1ccc2cccnc2c1CN1CCCC(Cn2cncn2)C1 (stereo not given),Percent Effect,"30 µM, 30.03 µM",98.3%
Clc1ccc(CN2CCCC(Cn3cncn3)C2)c2ncccc12 (stereo not given),Percent Effect,"30 µM, 30.03 µM",-24.17%
Clc1ccc2cccnc2c1CN1CCCC1Cn1cncn1 (stereo not given),Percent Effect,"30 µM, 30.03 µM",3.447%
c1ccc(-c2nc(CN3CCCC(Cn4cncn4)C3)cs2)cc1 (stereo not given),Percent Effect,"30.3 µM, […]",51.63%
c1cnc(-c2nc(CN3CCCC(Cn4cncn4)C3)cs2)nc1 (stereo not given),Percent Effect,"30 µM, 30.03 µM",8.258%
CO[C@@H]1CCN(C(=O)Cc2ccc(F)cc2)[C@@H]1Cc1cccnc1.O=C(O)C(F)(F)F,Percent Effect,"30.3 µM, […]",-10.6%
COCCN1CC[C@H]2CN(Cc3ccc(C)s3)C[C@@H]2C1=O.O=C(O)C(F)(F)F,Percent Effect,"30.3 µM, […]",-7.411%
CO[C@H]1CN(Cc2nc3ccccc3n2C)C[C@@]12CCCO2,Percent Effect,"30.3 µM, […]",99.68%
CO[C@H]1CN(Cc2nc3ccccc3n2C)CC[C@@]12CCCO2,Percent Effect,"30.3 µM, […]",5.707%
CO[C@H]1CN(Cc2ccccc2F)C[C@@]12CCCO2,Percent Effect,"30.3 µM, […]",-11.54%
O=C(O)C(F)(F)F.O=C(O)C(F)(F)F.O=C(c1ccnnc1)N1CCN(Cc2ccncc2)c2ncccc2C1,Percent Effect,"30.3 µM, […]",-2.542%
Cc1nc(Nc2ncc(C)s2)cc(C2CCCN2)n1.Cl (stereo not given),Percent Effect,"30.3 µM, […]",99.89%
Cc1nc(Nc2nncs2)cc(C2CCCN2)n1.Cl (stereo not given),Percent Effect,"30.3 µM, […]",-19.68%
Cc1nc(Nc2nnc(C)s2)cc(C2CCCN2)n1.Cl (stereo not given),Percent Effect,"30.3 µM, […]",-18.52%
Cc1nc(Nc2nccs2)cc(C2CCCN2C2CCOCC2)n1 (stereo not given),Percent Effect,"30.3 µM, […]",18.07%
Cc1nc(Nc2nccs2)cc(C2CCCN2)n1.Cl (stereo not given),Percent Effect,"30.3 µM, […]",99.83%
Cc1nc(Nc2ncc(C)s2)cc(C2CCCN2S(C)(=O)=O)n1 (stereo not given),Percent Effect,"30.3 µM, […]",-10.42%
COc1ccc(NC(=O)CCNc2ncccn2)cn1,Percent Effect,"30 µM, 30.03 µM",-26.87%
CCn1cc(CN2C[C@@H]3CCCN3C[C@@H]2CCSC)cn1.O=C(O)CC(O)(CC(=O)O)C(=O)O,Percent Effect,"30.3 µM, […]",8.457%
O=C(NCC1CCOCC1)[C@@H]1C[C@@H]2[C@@H](CCN2Cc2nccs2)O1.O=C(O)C(F)(F)F,Percent Effect,"30.3 µM, […]",-69.82%
Cc1cc(C[C@@H]2COC[C@H]2NCc2ccc(C(F)(F)F)cc2)on1.O=C(O)CC(O)(CC(=O)O)C(=O)O,Percent Effect,"30.3 µM, […]",8.396%
O=C(Cc1ccccn1)N1C[C@H](OCc2cccnc2)[C@H]2COC[C@H]21.O=C(O)C(F)(F)F.O=C(O)C(F)(F)F,Percent Effect,"30.3 µM, […]",-31.71%
O=C(C1CC1)N1Cc2[nH]nc(COCc3cccnc3)c2C1.O=C(O)C(F)(F)F.O=C(O)C(F)(F)F,Percent Effect,"30.3 µM, […]",-50.32%
COCCN(C)C[C@@H]1CN(Cc2ccnc3ccccc23)C[C@@H]1CO,Percent Effect,"30 µM, 30.03 µM",-38.21%
COCCN(C)C[C@@H]1CN(c2nc(C)cc(C)n2)C[C@@H]1CO,Percent Effect,"30 µM, 30.03 µM",-45.82%
COCCN(C)C[C@@H]1CN(c2cc(C)nc3ccccc23)C[C@@H]1CO,Percent Effect,"30 µM, 30.03 µM",99.51%
